Measurements: PubChem BioAssay (NCI)
About 83,000 compounds went through this panel and 20% of them were active in at least one assay; those are over-represented in the sample as a whole.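 Cell lines were cultured in 96-well plates, exposed to a single compound concentration, and assessed for percent growth 48 hours later.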 The source made the active and inactive calls. The calls were made as follows: active = growth percent below 10; inactive = the rest.

Tests used:
Assay in all cases: NCI-60 one-dose screen, 48 h (100 = growth as untreated, 0 = no growth, -100 = all killed)
Details in all cases: 10 µM unless noted
HCT-15 colon = test system: HCT-15 colon
HT29 colon = test system: HT29 colon
SNB-75 CNS = test system: SNB-75 CNS
SNB-19 CNS = test system: SNB-19 CNS
U251 CNS = test system: U251 CNS
PC-3 prostate = test system: PC-3 prostate
SK-MEL-5 melanoma = test system: SK-MEL-5 melanoma
UACC-62 melanoma = test system: UACC-62 melanoma
LOX IMVI melanoma = test system: LOX IMVI melanoma
SK-MEL-28 melanoma = test system: SK-MEL-28 melanoma

Measured: growth

C=C(CBr)[C@@H]1CC[C@]2(C(=O)O)CC[C@]3(C)[C@H](CC[C@@H]4[C@@]5(C)CCC(=O)C(C)(C)[C@@H]5CC[C@]43C)[C@@H]12
inactive: HCT-15 colon 73.2% | HT29 colon 97.5% | SNB-75 CNS 98.7% | SNB-19 CNS 78.7% | U251 CNS 70.9% | PC-3 prostate 57.4% | SK-MEL-5 melanoma 50.5% | UACC-62 melanoma 69% | LOX IMVI melanoma 75.4% | SK-MEL-28 melanoma 88.7%

CCN(CC)c1ccc(\C=N/N=C(N)/C(N)=N\N=C/c2ccc(N(CC)CC)cc2)cc1
inactive: HCT-15 colon 92.4% | HT29 colon 99.2% | SNB-75 CNS 93% | SNB-19 CNS 113% | U251 CNS 97.9% | PC-3 prostate 97.1% | SK-MEL-5 melanoma 97.1% | UACC-62 melanoma 104% | LOX IMVI melanoma 101% | SK-MEL-28 melanoma 105%

CCCCC1=C(P(=O)(O)O)N[C@H](C(=O)O)CS1
inactive: HCT-15 colon 87.9% | HT29 colon 95.3% | SNB-75 CNS 104% | SNB-19 CNS 89% | U251 CNS 94.2% | PC-3 prostate 90% | SK-MEL-5 melanoma 98.8% | UACC-62 melanoma 85.1% | LOX IMVI melanoma 92.4% | SK-MEL-28 melanoma 89.7%

Cn1cc(-c2csc(-c3c[nH]c4ccc(Br)cc34)n2)c2ccnc(Cl)c21
active: HCT-15 colon -0.791%
inactive: HT29 colon 20.8% | SNB-75 CNS 85.2% | SNB-19 CNS 81.7% | U251 CNS 33.4% | PC-3 prostate 50.2% | SK-MEL-5 melanoma 71.7% | UACC-62 melanoma 68.8% | LOX IMVI melanoma 26.2% | SK-MEL-28 melanoma 71.7%

COc1cc(-c2nccc3[nH]c(-c4ccc5cc[nH]c5c4)nc23)cc(OC)c1OC
inactive: SNB-75 CNS 18.9% | SNB-19 CNS 34.8% | UACC-62 melanoma 27.4% | SK-MEL-28 melanoma 42.1%
active: HCT-15 colon -7.01% | HT29 colon -37.8% | U251 CNS -16.3% | PC-3 prostate -0.946% | SK-MEL-5 melanoma -38.4% | LOX IMVI melanoma -67.5%

COc1ccc(OC)c(Nc2nnc(-c3ccc(O)c(OC)c3)o2)c1
inactive: HCT-15 colon 46.5% | HT29 colon 99% | SNB-75 CNS 15.2% | SNB-19 CNS 70% | U251 CNS 65.1% | PC-3 prostate 74.8% | SK-MEL-5 melanoma 71.6% | UACC-62 melanoma 96.7% | LOX IMVI melanoma 43.3% | SK-MEL-28 melanoma 108%

N=C(N)c1ccc(-c2ccc(-c3ccc(Cl)c(Cl)c3)s2)nc1
active: HCT-15 colon -71.9% | HT29 colon 5.19% | U251 CNS -55.7% | PC-3 prostate -16.9% | LOX IMVI melanoma -88.6%
inactive: SNB-75 CNS 84.8% | SNB-19 CNS 11.7% | SK-MEL-5 melanoma 91.3% | UACC-62 melanoma 81% | SK-MEL-28 melanoma 107%

CCSC(SCC)c1ccc(Cl)cc1
inactive: HCT-15 colon 108% | HT29 colon 97.4% | SNB-75 CNS 107% | SNB-19 CNS 110% | U251 CNS 102% | PC-3 prostate 101% | SK-MEL-5 melanoma 110% | UACC-62 melanoma 98.6% | LOX IMVI melanoma 95.9% | SK-MEL-28 melanoma 115%

O=C(Nc1cccc(-c2ccc(Cl)c(C(F)(F)F)c2)c1)C1CCN(Cc2cccc3cccnc23)CC1
active: HCT-15 colon -83% | HT29 colon -62.2% | U251 CNS -82.4% | SK-MEL-5 melanoma -93.4% | LOX IMVI melanoma -98.2% | SK-MEL-28 melanoma -67.6%
inactive: SNB-75 CNS 40.3% | SNB-19 CNS 61.4% | PC-3 prostate 10.8% | UACC-62 melanoma 25.9%

COc1ccc(/C=N/NC(=O)c2ccc(-n3cc(-c4ccccc4)nn3)cc2)cc1OC
inactive: HCT-15 colon 97.6% | HT29 colon 100% | SNB-75 CNS 94% | SNB-19 CNS 107% | U251 CNS 106% | PC-3 prostate 94% | SK-MEL-5 melanoma 89.2% | UACC-62 melanoma 76.7% | LOX IMVI melanoma 94.5% | SK-MEL-28 melanoma 88.8%

CCOC(=O)c1cc(C(=O)c2cc(OC)c(OC)c(OC)c2)n2ncccc12
active: HT29 colon 3.66%
inactive: HCT-15 colon 24% | SNB-75 CNS 34% | SNB-19 CNS 38.9% | U251 CNS 14.8% | PC-3 prostate 21.1% | SK-MEL-5 melanoma 25.9% | UACC-62 melanoma 29.5% | LOX IMVI melanoma 42.5% | SK-MEL-28 melanoma 67.7%

CC(C)=CC(=O)OCC(=O)O[C@@H]1C[C@]2(C(C)C)O[C@@]1(C)[C@@H]1CC[C@@H](C)[C@H]1[C@@H]2OC(=O)/C=C/c1ccccc1
inactive: HCT-15 colon 86.8% | HT29 colon 85.8% | SNB-75 CNS 88.7% | SNB-19 CNS 99.3% | U251 CNS 81.8% | PC-3 prostate 63.7% | SK-MEL-5 melanoma 90.5% | UACC-62 melanoma 78.5% | LOX IMVI melanoma 86.9% | SK-MEL-28 melanoma 103%

COC1=CC(c2ccc[nH]2)=N/C1=C\c1[nH]c(C)c(CC(=O)NCc2ccccc2)c1C
active: HCT-15 colon -26% | SNB-19 CNS -1.25% | SK-MEL-5 melanoma -64% | UACC-62 melanoma -30.5% | LOX IMVI melanoma -76.1%
inactive: HT29 colon 15.1% | SNB-75 CNS 58.3% | U251 CNS 18.7% | PC-3 prostate 12% | SK-MEL-28 melanoma 22.1%

O=C(N(c1ccccc1)c1ccccc1)n1cc(I)c2nc(Cl)nc(Cl)c21
inactive: HCT-15 colon 30.6% | HT29 colon 29.7% | SNB-75 CNS 35.1% | SNB-19 CNS 46.8% | U251 CNS 24.2% | PC-3 prostate 32.1% | SK-MEL-5 melanoma 63.9% | UACC-62 melanoma 37.2% | LOX IMVI melanoma 31.1% | SK-MEL-28 melanoma 88.2%

COC(=O)[C@]12CCC(C)(C)C[C@H]1[C@H]1/C(=N/OCCc3nn[nH]n3)C[C@@H]3[C@@]4(C)CC[C@H](OC(C)=O)C(C)(C)[C@@H]4CC[C@@]3(C)[C@]1(C)CC2
inactive: HCT-15 colon 33.3% | HT29 colon 43.1% | SNB-75 CNS 43% | SNB-19 CNS 34% | U251 CNS 36.3% | PC-3 prostate 26.7% | UACC-62 melanoma 13.2% | LOX IMVI melanoma 19.8% | SK-MEL-28 melanoma 41.9%
active: SK-MEL-5 melanoma -45%

COc1ccc(/C=C(\C#N)n2nnc3cc(Cl)ccc32)cc1
inactive: PC-3 prostate 18.8% | SK-MEL-28 melanoma 31.3%
active: HCT-15 colon 0.0447% | HT29 colon 2.07% | SNB-75 CNS -47.6% | SNB-19 CNS 9.63% | U251 CNS 5.37% | SK-MEL-5 melanoma -17.5% | UACC-62 melanoma 9.49% | LOX IMVI melanoma -45.7%

C[PH+](c1nc2ccccc2nc1[PH+](C)C(C)(C)C)C(C)(C)C.C[PH+](c1nc2ccccc2nc1[PH+](C)C(C)(C)C)C(C)(C)C.[Au+].[Cl-] (stereo not given)
active: HCT-15 colon -80.9% | HT29 colon -100% | SNB-75 CNS -98.4% | SNB-19 CNS -100% | U251 CNS -86.8% | PC-3 prostate -83.9% | SK-MEL-5 melanoma -100% | UACC-62 melanoma -79.5% | LOX IMVI melanoma -85.5% | SK-MEL-28 melanoma -85%

CC1=C2[C@@H](CC1)[C@]1(C)O[C@@](C(C)C)(C[C@H]1OC(=O)[C@H](C)O)[C@H]2OC(=O)/C=C/c1ccccc1
inactive: HCT-15 colon 83.6% | HT29 colon 82.8% | SNB-75 CNS 66.4% | SNB-19 CNS 85.1% | U251 CNS 79% | PC-3 prostate 58.3% | SK-MEL-5 melanoma 90.3% | UACC-62 melanoma 66% | LOX IMVI melanoma 84.6% | SK-MEL-28 melanoma 108%

Nc1n[nH]c2ccc([C@H]3[C@@H]4C5CCC(C5)[C@@H]4c4c(ccc5[nH]ncc45)N3S(=O)(=O)C3CC3)cc12 (stereo not given in full)
active: HT29 colon 9.97% | SNB-75 CNS -10.3% | SK-MEL-5 melanoma -22.4% | LOX IMVI melanoma 8.72%
inactive: HCT-15 colon 12.3% | SNB-19 CNS 23.2% | U251 CNS 17.7% | PC-3 prostate 28.3% | UACC-62 melanoma 32.5% | SK-MEL-28 melanoma 52.7%

O=C(NCc1ccc(Cl)cc1Cl)C1CCC(=O)N1c1cccs1 (stereo not given)
inactive: HCT-15 colon 96.5% | HT29 colon 89.9% | SNB-75 CNS 77.6% | SNB-19 CNS 99.9% | U251 CNS 89.4% | PC-3 prostate 87.4% | SK-MEL-5 melanoma 102% | UACC-62 melanoma 80.7% | LOX IMVI melanoma 89.1% | SK-MEL-28 melanoma 93.4%

Cc1nc2sc(C(=O)Nc3ccc(Br)cc3)c(N)c2cc1C(O)c1ccccc1 (stereo not given)
inactive: HCT-15 colon 34.7% | HT29 colon 36.7% | SNB-75 CNS 62.6% | SNB-19 CNS 67.7% | U251 CNS 54% | PC-3 prostate 61.4% | SK-MEL-5 melanoma 39.9% | UACC-62 melanoma 41.8% | LOX IMVI melanoma 61.3% | SK-MEL-28 melanoma 67.8%

Nc1nc(N)c(-c2ccc(Cl)c(Cl)c2)c(CBr)n1
inactive: HCT-15 colon 43% | HT29 colon 34.2% | SNB-75 CNS 95% | SNB-19 CNS 94% | U251 CNS 65.4% | PC-3 prostate 65.2% | SK-MEL-5 melanoma 62.6% | UACC-62 melanoma 57% | LOX IMVI melanoma 34.9% | SK-MEL-28 melanoma 103%

COc1ccc(NC2=C(I)C(=O)c3ncccc3C2=O)cc1
inactive: HT29 colon 11.5% | SNB-19 CNS 19.3% | PC-3 prostate 12.3% | SK-MEL-28 melanoma 20.5%
active: HCT-15 colon -40.2% | SNB-75 CNS -93.1% | U251 CNS -47.7% | SK-MEL-5 melanoma -94.6% | UACC-62 melanoma -71.2% | LOX IMVI melanoma -58.6%

O=C1/C(=C/c2ccc([N+](=O)[O-])cc2)COc2ccc(O)cc21
inactive: HCT-15 colon 28.3% | SNB-75 CNS 83.4% | SNB-19 CNS 91.4% | U251 CNS 66.1% | PC-3 prostate 88.3% | SK-MEL-5 melanoma 94% | UACC-62 melanoma 76.3% | SK-MEL-28 melanoma 108%
active: HT29 colon 4.43% | LOX IMVI melanoma 1.76%

C=C1C(=O)O[C@H]2[C@H]1CC/C(COC(=O)c1cc3ccccc3s1)=C\CC[C@@]1(C)O[C@@H]21
active: HCT-15 colon -62.4% | HT29 colon -75.4% | SNB-75 CNS -7.28% | SNB-19 CNS -9.05% | U251 CNS -82.6% | PC-3 prostate -56% | SK-MEL-5 melanoma -93.8% | UACC-62 melanoma -61.1% | LOX IMVI melanoma -83.7% | SK-MEL-28 melanoma -70.7%

COCCOc1cc2ncnc(N3CCN(c4cc(S(C)(=O)=O)c(C)cc4Cl)CC3)c2cc1OCCOC
inactive: HCT-15 colon 95.7% | HT29 colon 94.4% | SNB-75 CNS 98.8% | SNB-19 CNS 96.8% | U251 CNS 85.3% | PC-3 prostate 81.5% | SK-MEL-5 melanoma 77% | UACC-62 melanoma 94.2% | LOX IMVI melanoma 93.5% | SK-MEL-28 melanoma 107%
